Measurements from PubChem BioAssay (NCATS).
Records with an inconclusive call do not appear. Where a call stands in place of a potency, no number is given. Active and inactive are the calls of the source. Unless noted, the call rests on the fitted dose curve; in most records, active means well fitted curve in the direction sought with a large enough effect; inconclusive means small, poorly fitted or top-dose-only effect, or another doubt; inactive means no such curve, though single readings can be large; an effect the other way counts as inactive or inconclusive.

Key:
[1] = molecular target: Thyrotropin-releasing hormone receptor (Homo sapiens) (UniProt P34981); assay: qHTS for Small Molecule Agonists and Allosteric Enhancers of Human TRH Receptor: Validation Screen for Agonists (AID 493127;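 active means calcium activation more than 3 SD above the typical response in the agonist read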;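 further: intracellular calcium rise by fluo-8 fluorescence before TRH EC20 addition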); settings: TRH receptor agonist cell assay; at 2 µM; stronger effect = higher value
Method in brief: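 Read-out: intracellular calcium release measured kinetically by FDSS (fluo-8, ex 480/em 530 nm), 1 reading/s after a 10-cycle baseline. TRHR cells, 2000/well, cultured 18 h at 33.5C, dye-loaded at room temp. Compound-evoked positive calcium signal flags agonists.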

[2] = Nrf2 qHTS screen for inhibitors: Validation (AID 493153; active means well fitted inhibition curve with a large enough effect in the main read-out, with a control signal flat, not every such curve was filed as active); settings: A549 ARE-Fluc reporter, 18-24 h; Potency: luciferase luminescence; viability change: measured here: cytotoxicity max response; luciferase luminescence, at 46.1 µM (top of the series)
Method in brief: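 Concentration-response test in A549 ARE_Fluc reporter cells (5% FBS OPTI-MEM), compound exposure 18-24 h at 37°C, 5% CO2. Cell viability measured first by CellTiter-Fluor fluorescence; ARE-driven luciferase luminescence then measured as Nrf2 activity.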

[3] = qHTS for Inhibitors of Cell Surface uPA Generation: Validation Assay (AID 493164); settings: mouse cells, plasminogen activation; series mostly up to 38.3 µM;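 further: RAW 264.7 macrophage cells exposed to compound for 18 h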
Method in brief: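 Compounds are titrated over seven points (2.45 nM–38.3 uM final) onto pre-plated RAW 264.7 cells and incubated for 18 h. Retained intracellular ATP, measured with ATP-Lite, indicates blocked lethal factor entry.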

[4] = molecular target: Galactokinase (Homo sapiens) (UniProt P51570); assay: qHTS Validation Assay for Inhibitors of Human Galactokinase (GALK) (AID 493189); settings: purified human GALK enzyme activity, qHTS 7-point titration; series mostly up to 57.5 µM
Method in brief: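 GALK (5 nM) with 35 uM ATP and 100 uM galactose in HEPES pH8.0, MgCl2, NaCl, DTT, BSA; 1 h at room temperature. Residual ATP read by Kinase-Glo Plus luminescence after 10 min.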

[5] = Validation screen for small molecules that induce DNA re-replication in SW480 colon adenocarcinoma cells (AID 504364); settings: DNA re-replication phenotype (high-content imaging); series mostly up to 46.1 µM
Method in brief: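 Read-out: total Hoechst intensity of nuclei by fluorescence scanning imager; hits raise the fraction of nuclei with elevated DNA content. Cells received compound for 48 hr at 37 C before a 40 min stain.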

[6] = molecular target: Phosphoglycerate kinase, glycosomal (Trypanosoma brucei brucei) (UniProt P07378); assay: qHTS Validation Assay to Find Inhibitors of Phosphoglycerate Kinase (AID 504547); settings: enzymatic PGK inhibition, coupled luminescence read-out; series mostly up to 57.5 µM
Method in brief: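 In TEA buffer (100mM, pH 7.6) containing 5mM MgCl2 and 0.01% Tween-20, the GAPDH-coupled PGK reaction proceeded for 60 minutes at room temperature before a single luminescence reading using Kinase-Glo Plus.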

[7] = molecular target: phosphoglycerate mutase (Leishmania major) (UniProt Q4Q090); assay: qHTS Validation Assay to Find Inhibitors of Phosphoglycerate Mutase (AID 504548); settings: biochemical enzyme activity; series mostly up to 57.5 µM
Method in brief: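 Lm PGAM 1.25nM final; 100 mM TEA pH 7.6, 5 mM MgCl2, 0.01% Tween-20; 45 min RT; Kinase-GloPlus, 10 min; end-point luminescence. Enzyme-free wells as negative controls.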

[8] = molecular target: Ubiquitin carboxyl-terminal hydrolase 1 (Homo sapiens) (UniProt O94782); assay: Inhibitors of USP1/UAF1: Pilot qHTS (AID 504865); settings: purified USP1/UAF1, Ub-rhodamine cleavage fluorescence; series mostly up to 114 µM;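 further: rhodamine fluorescence freed from ubiquitin-rhodamine substrate followed over time; top concentration of the series differs between compounds; nearly all actives have a fitted effect of over 35% in size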
Method in brief: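 USP1/UAF1 complex (1nM) preincubated with compound 15 min at room temperature, then Ub-Rho substrate (150nM final) added. Fluorescence read kinetically at 480/540 nm, 6 reads every 60 seconds. Buffer: 50mM HEPES pH 7.8, 0.5mM EDTA, 0.1 mg/ml BSA, 1mM TCEP, 0.01% Tween-20.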

[9] = qHTS for Inhibitors of ATXN expression: Validation of Cytotoxic Assay (AID 588349); settings: cytotoxicity counter-screen for ATXN expression inhibitors, cell viability; series mostly up to 57.1 µM
Method in brief: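 Cytotoxicity counter-screen: HEK293 cells exposed to compound titrations, 72 hr, 37 degrees C. Read-out is intracellular ATP (CellTiter Glo luminescence) as a viability measure.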

[10] = qHTS for Inhibitors of ATXN expression: Validation (AID 588378); settings: cell-based ATXN2 expression reporter assay, luminescence; series mostly up to 57.1 µM; further: nearly all actives have a fitted effect of over 75% in size
Method in brief: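 Luminescence from an ATXN2-FFLuc reporter in HEK293 cells served as read-out after 24 h compound treatment at 37 degrees C; CellTiter-Fluor fluorescence was recorded first to assess viability.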

[11] = molecular target: Peptidyl-prolyl cis-trans isomerase NIMA-interacting 1 (Homo sapiens) (UniProt Q13526); assay: qHTS Validation Assay to Find Inhibitors of Pin1 (AID 504536; active means well fitted inhibition curve with a large enough effect in the polarisation, with a control signal flat, not every such curve was filed as active; the % refers to the polarisation); settings: Pin1 fluorescence polarization peptide binding assay; series mostly up to 57.5 µM
Method in brief: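 Fluorescence polarization competition: compounds (titration) displace HiFluor-488-labeled Pin1-1b peptide from Pin1 (0.3 uM final) in pH 7.5 HEPES buffer with DTT, 10 min at room temperature; %Activity normalized to no-enzyme wells, curves fitted.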

[12] = molecular target: DNA dC->dU-editing enzyme APOBEC-3G (Homo sapiens) (UniProt Q9HC16); assay: qHTS for inhibitors of Vif-A3G interactions: Validation (AID 588379); settings: Vif-A3G protein interaction assay; series mostly up to 46.1 µM
Method in brief: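 Yellow fluorescence (Ex 488, Em 500-530) of Vif-coexpressing HeLa A3G-eYFP cells, scanned by Acumen cytometer, reports blocked A3G degradation. Cells plated at 700/well overnight at 37 deg C before compound addition, then a further overnight compound incubation at 37 deg C.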

[13] = molecular target: Estrogen receptor (Homo sapiens) (UniProt P03372); assay: qHTS assay for small molecule antagonists of estrogen receptor alpha signaling (AID 588513; active means well fitted curve in the direction sought with a large enough effect in the signal ratio, with a control signal flat, not every such curve was filed as active; the % refers to the signal ratio); settings: ER-alpha-UAS-bla HEK293, beta-lactamase ratio, antagonist mode; series mostly up to 76.9 µM
Method in brief: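 ER-alpha-UAS-bla GripTite HEK 293 cells in medium with 2% charcoal/dextran-treated FBS were preincubated 4 h at 37 C, dosed with compound (1:2 titration), stimulated with 0.5nM 17-beta-estradiol for 18 h, then read by CCF4 beta-lactamase fluorescence.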

[14] = molecular target: Estrogen receptor (Homo sapiens) (UniProt P03372); assay: qHTS assay for small molecule agonists of estrogen receptor alpha signaling (AID 588514; calls by dose curve; further: nearly all actives have a fitted effect of over 70% in size; further: potency means the concentration at half of the fitted maximal effect); settings: ER-alpha-UAS-bla HEK293, beta-lactamase ratio, 18 h; series mostly up to 76.8 µM
Method in brief: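 Read-out: CCF4 fluorescence from a beta-lactamase reporter in ER-alpha-UAS-bla HEK 293 cells after 18 hrs of compound exposure at 37 C. Normalized to 20 nM 17-beta-estradiol (100%) and DMSO (0%).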

[15] = molecular target: Glucocorticoid receptor (Homo sapiens) (UniProt P04150); assay: qHTS assay for small molecule agonists of glucocorticoid receptor signaling (AID 588532; active means well fitted curve in the direction sought with a large enough effect in the signal ratio, with a control signal flat; the % refers to the signal ratio); settings: HeLa MMTV-bla, beta-lactamase ratio, agonist, 18 h; activation: stronger effect = higher value, percent of dexamethasone control, DMSO zero
Method in brief: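 MMTV-bla HeLa, beta-lactamase reporter; medium with 1% charcoal/dextran-stripped FBS; cpds up to 92 uM, 18 h, 37 C; CCF4 readout 460/530 nm; Hill fit → EC50, efficacy vs 0.1 uM dexamethasone = 100%.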

[16] = molecular target: Glucocorticoid receptor (Homo sapiens) (UniProt P04150); assay: qHTS assay for small molecule antagonists of glucocorticoid receptor signaling (AID 588533; active means well fitted inhibition curve with a large enough effect in the signal ratio, with a control signal flat, not every such curve was filed as active; the % refers to the signal ratio;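 further: cells stimulated with 2 nM dexamethasone as agonist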; further: potency means the concentration at half of the fitted maximal effect); settings: HeLa MMTV-bla, GRE beta-lactamase ratio, antagonist mode, 18 h; series mostly up to 76.8 µM
Method in brief: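 Antagonist-mode qHTS: compound titrations added to GRE-bla HeLa cells, then dexamethasone 2 nM final; 18 h, 37 C. CCF4 FRET fluorescence normalized to dexamethasone and DMSO; IC50 from Hill fit.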

[17] = molecular target: Androgen receptor (Homo sapiens) (UniProt P10275); assay: qHTS assay for small molecule agonists of androgen receptor signaling (AID 588515; active means well fitted curve in the direction sought with a large enough effect in the signal ratio, with a control signal flat; the % refers to the signal ratio; further: potency means the concentration at half of the fitted maximal effect); settings: AR-UAS-bla HEK293, beta-lactamase ratio, agonist 16 h; activation: stronger effect = higher value
Method in brief: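 Stimulation of an AR-responsive β-lactamase reporter in GripTite HEK293 cells was measured after 16 h compound exposure at 37 °C, via CCF4 fluorescence after 2 h RT. EC50 from Hill fits, normalized to R1881 at 30 nM.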

Peptidyl-prolyl cis-trans isomerase NIMA-interacting 1 (Homo sapiens), sequence (Q13526 whole entry, looked up): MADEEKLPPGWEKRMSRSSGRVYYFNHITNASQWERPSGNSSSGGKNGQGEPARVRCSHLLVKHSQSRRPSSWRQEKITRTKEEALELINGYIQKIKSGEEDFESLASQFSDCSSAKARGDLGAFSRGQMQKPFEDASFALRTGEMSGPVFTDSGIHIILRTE
phosphoglycerate mutase (Leishmania major), sequence (Q4Q090 1-553): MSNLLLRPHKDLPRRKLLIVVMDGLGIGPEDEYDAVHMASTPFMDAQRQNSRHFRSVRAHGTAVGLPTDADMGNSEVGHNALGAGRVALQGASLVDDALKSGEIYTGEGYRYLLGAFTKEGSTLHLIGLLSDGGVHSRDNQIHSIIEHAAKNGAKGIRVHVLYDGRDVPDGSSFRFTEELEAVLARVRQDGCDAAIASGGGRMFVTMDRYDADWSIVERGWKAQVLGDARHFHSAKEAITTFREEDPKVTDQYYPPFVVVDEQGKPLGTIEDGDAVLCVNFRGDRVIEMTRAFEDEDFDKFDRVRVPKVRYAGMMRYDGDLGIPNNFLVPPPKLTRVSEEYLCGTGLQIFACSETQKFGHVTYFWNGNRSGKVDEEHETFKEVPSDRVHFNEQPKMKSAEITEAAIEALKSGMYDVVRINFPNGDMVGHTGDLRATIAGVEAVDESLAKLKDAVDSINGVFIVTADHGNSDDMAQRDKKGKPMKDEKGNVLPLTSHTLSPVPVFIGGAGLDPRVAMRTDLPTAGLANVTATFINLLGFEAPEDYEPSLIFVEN
Thyrotropin-releasing hormone receptor (Homo sapiens), sequence (P34981 whole entry, looked up): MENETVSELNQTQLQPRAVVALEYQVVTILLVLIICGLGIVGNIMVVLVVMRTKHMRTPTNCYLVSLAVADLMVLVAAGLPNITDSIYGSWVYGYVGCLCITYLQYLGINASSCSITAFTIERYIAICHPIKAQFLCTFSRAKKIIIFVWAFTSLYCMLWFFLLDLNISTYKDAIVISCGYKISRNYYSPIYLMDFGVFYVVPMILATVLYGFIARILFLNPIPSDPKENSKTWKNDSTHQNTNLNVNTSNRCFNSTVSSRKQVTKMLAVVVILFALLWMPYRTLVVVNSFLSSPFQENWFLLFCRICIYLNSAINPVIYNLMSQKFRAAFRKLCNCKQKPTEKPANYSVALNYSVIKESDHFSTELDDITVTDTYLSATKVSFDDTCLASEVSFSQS
Ubiquitin carboxyl-terminal hydrolase 1 (Homo sapiens), sequence (O94782 whole entry, looked up): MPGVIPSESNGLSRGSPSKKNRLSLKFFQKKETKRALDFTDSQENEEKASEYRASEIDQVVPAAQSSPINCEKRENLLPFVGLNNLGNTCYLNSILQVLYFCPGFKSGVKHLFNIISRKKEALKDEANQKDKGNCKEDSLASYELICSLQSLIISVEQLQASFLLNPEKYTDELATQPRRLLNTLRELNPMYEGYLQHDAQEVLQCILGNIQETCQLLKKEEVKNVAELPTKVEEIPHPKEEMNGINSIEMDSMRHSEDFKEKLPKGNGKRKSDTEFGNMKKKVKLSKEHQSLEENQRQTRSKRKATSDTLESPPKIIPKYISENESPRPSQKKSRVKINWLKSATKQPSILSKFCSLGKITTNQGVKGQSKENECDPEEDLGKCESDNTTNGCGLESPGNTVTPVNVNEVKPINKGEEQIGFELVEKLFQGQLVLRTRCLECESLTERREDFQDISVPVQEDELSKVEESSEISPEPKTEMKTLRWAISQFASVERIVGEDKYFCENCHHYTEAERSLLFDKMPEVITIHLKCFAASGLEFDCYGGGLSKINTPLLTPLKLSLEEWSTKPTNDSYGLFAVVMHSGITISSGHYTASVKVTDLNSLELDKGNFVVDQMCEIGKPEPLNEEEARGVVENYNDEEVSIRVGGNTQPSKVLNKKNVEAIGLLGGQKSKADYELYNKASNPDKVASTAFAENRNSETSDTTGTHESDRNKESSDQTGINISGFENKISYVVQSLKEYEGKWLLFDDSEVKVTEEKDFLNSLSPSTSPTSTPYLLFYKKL
Phosphoglycerate kinase, glycosomal (Trypanosoma brucei brucei), sequence (P07378 whole entry, looked up): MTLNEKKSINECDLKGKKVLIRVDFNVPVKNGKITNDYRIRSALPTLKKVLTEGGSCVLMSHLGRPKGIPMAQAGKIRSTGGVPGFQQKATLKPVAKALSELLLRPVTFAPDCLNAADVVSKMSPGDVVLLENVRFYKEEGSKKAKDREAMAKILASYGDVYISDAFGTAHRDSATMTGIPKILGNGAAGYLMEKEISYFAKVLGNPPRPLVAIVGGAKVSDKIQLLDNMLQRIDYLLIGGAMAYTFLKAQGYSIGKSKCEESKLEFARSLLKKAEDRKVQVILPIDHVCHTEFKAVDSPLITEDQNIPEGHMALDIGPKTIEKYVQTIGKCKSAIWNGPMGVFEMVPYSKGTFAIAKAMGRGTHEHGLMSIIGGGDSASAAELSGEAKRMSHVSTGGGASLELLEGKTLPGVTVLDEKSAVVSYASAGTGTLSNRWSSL
Glucocorticoid receptor (Homo sapiens), sequence (P04150 whole entry, looked up): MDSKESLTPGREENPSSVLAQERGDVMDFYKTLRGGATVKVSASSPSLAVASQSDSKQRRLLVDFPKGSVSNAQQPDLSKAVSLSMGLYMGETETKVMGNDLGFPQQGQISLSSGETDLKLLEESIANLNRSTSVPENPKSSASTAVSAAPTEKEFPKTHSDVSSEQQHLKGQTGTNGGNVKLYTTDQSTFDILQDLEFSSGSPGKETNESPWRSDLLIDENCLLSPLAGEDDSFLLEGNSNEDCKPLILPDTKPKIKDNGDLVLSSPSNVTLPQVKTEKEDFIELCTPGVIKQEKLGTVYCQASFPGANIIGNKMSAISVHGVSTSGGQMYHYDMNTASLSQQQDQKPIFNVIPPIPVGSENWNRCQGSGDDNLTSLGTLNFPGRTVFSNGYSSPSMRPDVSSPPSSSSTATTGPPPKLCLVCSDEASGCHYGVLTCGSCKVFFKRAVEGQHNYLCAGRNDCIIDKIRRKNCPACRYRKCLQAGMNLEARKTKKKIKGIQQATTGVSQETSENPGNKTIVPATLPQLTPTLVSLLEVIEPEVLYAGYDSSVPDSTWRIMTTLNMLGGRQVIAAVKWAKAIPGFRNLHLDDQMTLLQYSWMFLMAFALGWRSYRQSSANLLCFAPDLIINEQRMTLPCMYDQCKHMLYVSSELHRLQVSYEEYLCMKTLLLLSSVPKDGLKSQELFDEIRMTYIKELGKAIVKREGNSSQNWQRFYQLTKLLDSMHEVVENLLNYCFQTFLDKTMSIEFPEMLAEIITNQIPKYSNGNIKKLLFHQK
DNA dC->dU-editing enzyme APOBEC-3G (Homo sapiens), sequence (Q9HC16 whole entry, looked up): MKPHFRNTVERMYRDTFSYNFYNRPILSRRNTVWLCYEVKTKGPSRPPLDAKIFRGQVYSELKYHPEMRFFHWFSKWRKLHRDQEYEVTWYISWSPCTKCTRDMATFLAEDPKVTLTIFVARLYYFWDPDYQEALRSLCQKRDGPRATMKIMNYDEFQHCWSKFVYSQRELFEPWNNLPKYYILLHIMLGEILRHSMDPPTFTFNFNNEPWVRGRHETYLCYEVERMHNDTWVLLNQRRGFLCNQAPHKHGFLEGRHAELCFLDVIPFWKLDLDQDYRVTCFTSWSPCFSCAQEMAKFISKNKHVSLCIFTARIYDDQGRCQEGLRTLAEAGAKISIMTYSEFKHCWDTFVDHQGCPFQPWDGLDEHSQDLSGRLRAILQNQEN
Estrogen receptor (Homo sapiens), sequence (P03372 whole entry, looked up): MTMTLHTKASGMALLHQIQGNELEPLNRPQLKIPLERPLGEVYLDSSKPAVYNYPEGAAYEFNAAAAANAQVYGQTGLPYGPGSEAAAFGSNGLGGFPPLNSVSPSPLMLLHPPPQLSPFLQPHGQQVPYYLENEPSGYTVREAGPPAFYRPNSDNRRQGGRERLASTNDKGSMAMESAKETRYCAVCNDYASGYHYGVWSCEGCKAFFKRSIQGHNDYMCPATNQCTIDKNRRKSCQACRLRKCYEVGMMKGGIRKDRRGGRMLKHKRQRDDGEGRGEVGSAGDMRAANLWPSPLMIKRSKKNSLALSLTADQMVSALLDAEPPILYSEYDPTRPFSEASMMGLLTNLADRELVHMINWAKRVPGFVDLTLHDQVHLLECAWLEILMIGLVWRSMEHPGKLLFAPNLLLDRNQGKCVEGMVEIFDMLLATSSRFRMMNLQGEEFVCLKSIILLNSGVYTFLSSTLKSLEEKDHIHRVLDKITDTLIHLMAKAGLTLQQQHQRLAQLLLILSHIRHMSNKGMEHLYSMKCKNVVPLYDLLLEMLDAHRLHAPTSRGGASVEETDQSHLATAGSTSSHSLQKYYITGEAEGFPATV
Galactokinase (Homo sapiens), sequence (P51570 whole entry, looked up): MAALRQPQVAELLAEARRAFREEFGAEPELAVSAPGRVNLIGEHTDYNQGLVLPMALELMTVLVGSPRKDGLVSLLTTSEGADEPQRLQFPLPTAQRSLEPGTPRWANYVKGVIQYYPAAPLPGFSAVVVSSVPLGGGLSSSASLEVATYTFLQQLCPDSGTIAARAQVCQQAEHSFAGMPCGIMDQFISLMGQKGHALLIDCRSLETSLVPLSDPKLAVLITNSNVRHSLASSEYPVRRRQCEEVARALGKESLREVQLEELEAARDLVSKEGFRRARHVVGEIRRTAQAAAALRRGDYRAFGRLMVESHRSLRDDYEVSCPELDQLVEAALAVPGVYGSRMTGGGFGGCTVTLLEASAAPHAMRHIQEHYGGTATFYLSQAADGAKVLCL

Compound | activation [1] | Potency [2] | viability change [2] [%] | outcome [3] | outcome [4] | outcome [5] | outcome [6] | outcome [7] | Potency [8] | Potency [9] | Potency [10] | outcome [11] | outcome [12] | outcome [13] | Potency [14] | activation [15] | Potency [16] | Potency [17]
C#CCN(C)CCCOc1ccc(Cl)cc1Cl | -5.81% (inactive) | inactive | -1.92 | inactive | inactive | inactive | inactive | inactive | inactive | inactive | inactive | – | – | – | – | – | – | –
Cc1scc2c1N(C(=O)CN1CCN(C)CC1)c1ccccc1NC2=O | 0.5% (inactive) | inactive | 3.95 | inactive | inactive | inactive | inactive | inactive | inactive | inactive | inactive | inactive | inactive | – | – | – | – | –
CCCNC(C)C(=O)Nc1ccccc1C (configuration not stated) | 1.5% (inactive) | inactive | -6.89 | inactive | inactive | inactive | inactive | inactive | inactive | – | inactive | inactive | – | – | – | – | – | –
CN/C(=C\[N+](=O)[O-])NCCSCc1ccc(CN(C)C)o1 | 0.938% (inactive) | inactive | 4.46 | inactive | inactive | inactive | inactive | inactive | inactive | inactive | inactive | inactive | inactive | – | – | – | – | –
CCOC(=O)C1=C(C)NC(C)=C(C(=O)OC)C1c1cccc([N+](=O)[O-])c1 (configuration not stated) | -4.62% (inactive) | inactive | 9.17 | inactive | inactive | inactive | inactive | – | inactive | – | inactive | inactive | – | – | – | – | – | –
Cc1ccc(S(=O)(=O)NC(=O)NN2CCCCCC2)cc1 | 0.188% (inactive) | inactive | -3.67 | inactive | inactive | inactive | inactive | inactive | – | inactive | inactive | inactive | – | inactive | inactive | -1.16% (inactive) | inactive | –
CC(C(=O)O)c1ccc(CC2CCCC2=O)cc1 (configuration not stated) | 1.56% (inactive) | inactive | -13.4 | inactive | inactive | inactive | inactive | – | inactive | inactive | inactive | inactive | – | – | – | – | – | –
CCCC(C(=O)OCCN(CC)CC)(c1ccccc1)c1ccccc1 | -7.5% (inactive) | inactive | -7.4 | inactive | inactive | inactive | inactive | inactive | inactive | inactive | inactive | inactive | – | – | – | – | – | –
CC(=O)OCC1=C(C(=O)O)N2C(=O)[C@@H](NC(=O)Cc3cccs3)[C@H]2SC1 | 0.938% (inactive) | inactive | 0.396 | inactive | inactive | inactive | inactive | – | inactive | inactive | inactive | – | – | – | – | – | – | –
NC(Cc1ccc(Cl)cc1)C(=O)O (configuration not stated) | 0.75% (inactive) | inactive | -1.14 | inactive | inactive | inactive | inactive | – | inactive | inactive | inactive | inactive | – | – | – | – | – | –
Nc1nc(N)c2nc(-c3ccccc3)c(N)nc2n1 | -0.0625% (inactive) | inactive | 5.44 | inactive | inactive | inactive | inactive | inactive | inactive | – | inactive | – | – | inactive | 35.5 µM (active) | – | – | 44.7 µM (active)
COc1cc(C(=O)OCCCN2CCCN(CCCOC(=O)c3cc(OC)c(OC)c(OC)c3)CC2)cc(OC)c1OC | 0.688% (inactive) | inactive | -0.03 | inactive | inactive | inactive | inactive | inactive | inactive | – | inactive | inactive | inactive | – | – | – | – | –
C[C@H](CS)C(=O)N1CCC[C@H]1C(=O)O | -0.375% (inactive) | inactive | 0.828 | inactive | – | inactive | inactive | inactive | – | inactive | inactive | inactive | – | – | – | – | – | –
Cc1nc2c([nH]1)c(=O)n(C)c(=O)n2Cc1ccco1 | 0.812% (inactive) | inactive | -1.43 | inactive | inactive | inactive | inactive | inactive | inactive | inactive | inactive | inactive | – | – | – | – | – | –
Cc1nnc(SCC2=C(C(=O)O)N3C(=O)[C@@H](NC(=O)Cn4cnnn4)[C@H]3SC2)s1 | 1.12% (inactive) | inactive | -1.79 | inactive | inactive | inactive | inactive | – | inactive | inactive | inactive | inactive | – | – | – | – | – | –
COc1cc(Cc2cnc(N)nc2N)cc(OC)c1OC | 0.312% (inactive) | inactive | 1.71 | inactive | inactive | inactive | inactive | inactive | inactive | inactive | inactive | inactive | inactive | inactive | inactive | -1.11% (inactive) | inactive | –
C[C@]12CCC(=O)C=C1CC[C@@H]1[C@@H]2C(=O)C[C@@]2(C)[C@H]1CC[C@]2(O)C(=O)CO | -0.125% (inactive) | inactive | 8.98 | inactive | inactive | inactive | inactive | inactive | inactive | inactive | inactive | inactive | – | – | inactive | -0.667% (inactive) | 28.2 µM (active) | –
